Screens (PubChem BioAssay)
Shiga toxin inh = blocks Shiga toxin action in Vero cells; AID 2315; 9.2% of 290,000 active; Vero cells, Shiga toxin protein synthesis inhibition reporter; inhibition, % at 38.7 µM; in the data active = inhibition mostly above about 28%, no sharp cut-off; inactive = mostly below about 43%; note: 0% is about no effect
MARV entry inh = inhibitors of Marburg virus binding or cell entry; Marburg virus pseudotyped entry inhibition, cell reporter; Potency, µM (series often up to 37.8 µM), inactives show at the highest dose activity change, negative = inhibition, actives largely listed as inhibitors; 1.8% of 300,000 active; AID 540276; calls by dose curve; tested in HEK293 cells; note: potency is the fitted concentration of half-maximal effect; % is set by controls: 0 for no effect and ±100 for the full control effect
Lassa entry inh = Lassa virus entry inhibition; 1.2% of 300,000 active; AID 540256; Potency, µM (doses to about 37.9 µM), inactives show at the top dose activity change, negative = inhibition, actives largely listed as inhibitors; Lassa virus pseudotype entry inhibition, cell reporter; calls by dose curve; tested in HEK293 cells; note: potency is the fitted concentration of half-maximal effect; % is set by controls: 0 for no effect and ±100 for the full control effect; nearly all actives have a fitted effect of over 50% in size
Cycloheximide cs = affects cycloheximide protein synthesis inhibition readout, counter-screen; max response, %; cell reporter, cycloheximide protein synthesis inhibition counterscreen; 12% of 300,000 active; in the data active = max response mostly above about 13%, no sharp cut-off; inactive = mostly below about 14%; note: read at 38.3 µM for the half of the compounds with a filed dose; 0% is about no effect
AMA1-RON2 inh = disrupts binding of P. falciparum AMA1 to RON2 | AlphaScreen AMA1-biotinylated RON2 peptide binding | Potency, µM (series often up to 58.2 µM), for inactives: at the highest dose activity change, negative = inhibition, hits mostly inhibitors | 0.2% of 360,000 active | AID 720542; active = well fitted inhibition curve with a large enough effect; inconclusive = small, poorly fitted or top-dose-only effect; inactive = no such curve, though single readings can be large or run the other way;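 note: potency is the fitted concentration of half-maximal effect; 0% = vehicle wells and -100% = peptide control; nearly all actives have a fitted effect of over 45% in size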
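AMA1 (3D7) with his tag at 25 nM final met compounds first, then biotinylated RON2 peptide at 25 nM; detection used donor plus acceptor beads, 10 µg/mL apiece, read by AlphaScreen after 30 min at room temperature.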
The depositor's hits bear a star; [ ] = another dose, or the depositor's remark. Shown is part of a subset that was picked to be rich in hits.

Results for Cn1ccc2cc(S(=O)(=O)N3CCC(C(=O)NCCc4ccccc4)CC3)ccc21 ?
Lassa entry inh: -2%[46.1 µM]

How did O=C(NCCc1ccc(F)cc1)N1CCOCC1 do in these assays?
Shiga toxin inh: 23; MARV entry inh: 3%; Lassa entry inh: 18%; Cycloheximide cs: 18*; AMA1-RON2 inh: 7%

Results for CC(C)(C)CC(=O)Nc1nnc(CCc2ccccc2)s1 ?
Shiga toxin inh: 93; MARV entry inh: inconclusive; Lassa entry inh: inconclusive; Cycloheximide cs: 29*; AMA1-RON2 inh: 0%

How did CCOC(=O)c1ccc(OCCOc2ccccc2C)cc1 do in these assays?
MARV entry inh: -8%; Lassa entry inh: inconclusive; Cycloheximide cs: 34*; AMA1-RON2 inh: 126%

Results for CCOC(=O)c1ccc[n+](CC(=O)Nc2cc(C(F)(F)F)ccc2Cl)c1 ?
Shiga toxin inh: 28; MARV entry inh: inconclusive; Lassa entry inh: 18%[46.1 µM]; Cycloheximide cs: -4; AMA1-RON2 inh: -8%

How did CC(C)(C)OC(=O)N/N=C\c1ccc([N+](=O)[O-])s1 do in these assays?
Shiga toxin inh: 81*; MARV entry inh: 14%[46.1 µM]; Lassa entry inh: 22%[46.1 µM]; Cycloheximide cs: 58*; AMA1-RON2 inh: -6%

Results for C=CCSc1nnc(-c2sc(-c3ccccc3)nc2C)n1C ?
Shiga toxin inh: 17; MARV entry inh: 0%; Lassa entry inh: 2%; Cycloheximide cs: 42*; AMA1-RON2 inh: 16%

Results for Cc1ccc(CNc2ccc(CNc3ncn[nH]3)cc2)cc1 ?
Shiga toxin inh: 36; MARV entry inh: inconclusive; Lassa entry inh: 2%; Cycloheximide cs: 15*; AMA1-RON2 inh: -1%

How did CCN(CC(=O)Nc1ccccc1C(F)(F)F)C(=O)CCc1c(C)[nH]c(=O)c(C#N)c1C do in these assays?
Shiga toxin inh: 4; MARV entry inh: inconclusive; Lassa entry inh: -2%[46.1 µM]; Cycloheximide cs: -2; AMA1-RON2 inh: 4%

How did COc1ccc(O)c(/C=N/N2CCOCC2)c1 do in these assays?
Shiga toxin inh: 99*; MARV entry inh: 23%[46.1 µM]; Lassa entry inh: -3%; Cycloheximide cs: 41*; AMA1-RON2 inh: -1%

Results for C=CCn1c(NCc2ccccc2)nc2ccccc21 ?
Shiga toxin inh: 51; MARV entry inh: inconclusive; Lassa entry inh: 15%; Cycloheximide cs: 16*; AMA1-RON2 inh: 8%

Results for Cc1nn(-c2ccc(N3CCCC3)nn2)c(C)c1CCC(=O)N1CCN(c2ccc(F)cc2)CC1 ?
Lassa entry inh: -5%[46.1 µM]

Results for O=C(/C=C/c1ccco1)N1CCN(S(=O)(=O)/C=C/c2ccccc2)CC1 ?
Shiga toxin inh: 49; MARV entry inh: -9%; Lassa entry inh: 2%; Cycloheximide cs: 30*; AMA1-RON2 inh: -17%

What do the screens show for `O=c1oc2ccccc2cc1-c1csc(Cc2nc(-c3ccc(Br)cc3)cs2)n1`?
Shiga toxin inh: 4; MARV entry inh: -20%; Lassa entry inh: -28%; Cycloheximide cs: 7; AMA1-RON2 inh: 4%

How did O=C(Nc1ccc2c(c1)OCO2)N1CCOCC1 do in these assays?
Shiga toxin inh: 66*; MARV entry inh: 17%; Lassa entry inh: 0%; Cycloheximide cs: 36*; AMA1-RON2 inh: -8%

How did CCOC(=O)c1c(S(=O)(=O)N2CCC(C(=O)N3CCN(c4cc(C)ccc4C)CC3)CC2)c(C)n(C)c1C do in these assays?
Lassa entry inh: -21%[46.1 µM]

What do the screens show for `C=C[C@](C)(CC[C@@]1(C)C(C)CC(OC2OC(C)C(OC3OC(COC(C)=O)C(O)C(O)C3O)C(O)C2O)[C@@]2(C)C(C)=CCCC12)OC1OC(C)C(O[C@@H]2O[C@@H](C)C(O)C(O)[C@H]2O)C(O)C1O` (stereo partly specified)?
AMA1-RON2 inh: 15%

Results for C=C(C)CSc1nnc(-c2cccc(Cl)c2)n1N ?
Shiga toxin inh: 111*; MARV entry inh: 13%; Lassa entry inh: inconclusive; Cycloheximide cs: 42*; AMA1-RON2 inh: -18%

Results for CCc1nc(-c2cc(S(=O)(=O)N3CCN(c4ccc(F)cc4)CC3)ccc2OC)no1 ?
MARV entry inh: inconclusive; Lassa entry inh: -7%[46.1 µM]

How did Cc1nc2ccc(NS(=O)(=O)c3c(F)cccc3F)cc2s1 do in these assays?
MARV entry inh: -22%; Lassa entry inh: -12%; AMA1-RON2 inh: -3%

What do the screens show for `CCc1ccccc1NC(=O)c1ccc2c(O)c(S(=O)(=O)c3ccccc3)c(=O)[nH]c2c1`?
Lassa entry inh: 0%[46.1 µM]

What do the screens show for `C=CCOC(=O)[C@H](O)[C@@H](O)C(=O)OCC=C`?
MARV entry inh: -3%[14.2 µM]

Results for COc1cccc(-n2cnc3sc(C)c(C)c3c2=O)c1 ?
Shiga toxin inh: active; MARV entry inh: inconclusive; Lassa entry inh: -5%; Cycloheximide cs: 29*; AMA1-RON2 inh: -5%

How did C/C(=N\NC(=O)c1cccc([N+](=O)[O-])c1)c1cccc(NC(=O)C2CC2)c1 do in these assays?
Shiga toxin inh: 14; MARV entry inh: 2%[46.1 µM]; Lassa entry inh: -13%; Cycloheximide cs: 17*; AMA1-RON2 inh: 37%

What do the screens show for `O=C(O)CCN1C(=O)/C(=C\c2cccc(OCc3ccccc3)c2)SC1=S`?
Shiga toxin inh: -9; MARV entry inh: 22%[46.1 µM]; Lassa entry inh: 12%; Cycloheximide cs: 3; AMA1-RON2 inh: 8%

What do the screens show for `CC(NS(=O)(=O)c1ccccc1)C(=O)NC1CCCC1` (stereo unspecified)?
Shiga toxin inh: -8; MARV entry inh: 5%[46.1 µM]; Lassa entry inh: -1%[46.1 µM]; Cycloheximide cs: -3; AMA1-RON2 inh: 28%

What do the screens show for `Oc1ccc(Nc2nc(-c3cccs3)cs2)cc1`?
Shiga toxin inh: 20; MARV entry inh: inconclusive; Lassa entry inh: 14%; Cycloheximide cs: -3; AMA1-RON2 inh: 13%

Results for COc1cccc2sc(/N=C/N(C)C)nc12 ?
Shiga toxin inh: 50*; MARV entry inh: inconclusive; Lassa entry inh: 13%[46.1 µM]; Cycloheximide cs: 10*; AMA1-RON2 inh: -2%

Results for COC(=O)c1c(CSc2cccc(C)c2)noc1C(=O)NCc1ccco1 ?
Shiga toxin inh: 23; Cycloheximide cs: 21*; AMA1-RON2 inh: -9%

Results for CCc1cnc2c(c1SCC(=O)Nc1ccc(Cl)cc1)c(=O)n(C)c(=O)n2C ?
Lassa entry inh: 20%[46.1 µM]

What do the screens show for `CSc1nsc(/C=C/Nc2ccc(O)cc2C)c1C#N`?
Shiga toxin inh: 28; Cycloheximide cs: 28*; AMA1-RON2 inh: 13%

How did COc1cccc([C@H]2Oc3ccc(OC)cc3/C(=N\OCC[C@@H]3C=C[C@H](OC(C)=O)[C@@H](COC(C)=O)O3)[C@@H]2O)c1 do in these assays?
MARV entry inh: -24%[14.2 µM]

What do the screens show for `c1ccc(CSc2nnc(SCc3ccccn3)s2)nc1`?
Shiga toxin inh: 59*; MARV entry inh: inconclusive; Lassa entry inh: inconclusive; Cycloheximide cs: 30*; AMA1-RON2 inh: 2%

Results for CN(CCC#N)C(=O)c1cc2c(s1)-c1ccccc1SC2 ?
Shiga toxin inh: 81*; MARV entry inh: inconclusive; Lassa entry inh: 14%; Cycloheximide cs: 52*; AMA1-RON2 inh: 0%

What do the screens show for `COc1ccc(CN(CC2CCC(C(=O)O)CC2)C(=S)Nc2cc(C)ccc2C)cc1` (stereo unspecified)?
Shiga toxin inh: -12; Cycloheximide cs: 6; AMA1-RON2 inh: -6%
